From PubChem
Epigenetic mod: epigenetic GFP locus derepression in mouse cells; mouse C127i GFP locus derepression, cytometry, 30 h; AID 597; Potency, µM (series often up to 46.1 µM), for inactives: at the top dose GFP derepression (activation); 0.09% of 68,000 active; also: % of control where 0% means no effect
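Locus derepression in mouse mammary C127i cells whose integrated CMV-GFP reporter is normally silent; GFP expression after 30 h compound treatment was quantified by counting fluorescent cells.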
UbGFP stabilizer: inhibits proteasome, raising ubiquitin-GFP reporter fluorescence; 67,000 tested, under 10 active; Ubiquitin-GFP reporter cells, proteasome inhibition, GFP fluorescence; response scale: untreated = 0%, 10 µM MG-132 = 100%; Potency, µM (series often up to 45.9 µM), inactives show at the highest dose activation (GFP accumulation), actives largely listed as activators; active = well fitted activation curve with a large enough effect, not every such curve was filed as active; inconclusive = small, poorly fitted or top-dose-only effect, or another doubt; inactive = no such curve, though single readings can be large or run the other way; also: potency is read from the fitted curve at half-maximal effect
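Proteasome blockade was scored as a rise in GFP-expressing U2OS cells carrying a ubiquitin(G76V)-GFP construct, imaged after 4 hr compound treatment at 37 °C across a 46 uM–2.9 nM series.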
HBB splicing: modulators of hemoglobin beta chain splicing; HBB splicing reporter cell assay, activation; EGFP reporter with mutant IVS2-654 intron; response scale: normalised to 500 nM splice-correcting PNA; Potency, µM (highest dose often 46.1 µM), inactives show at the top dose activation, actives largely listed as activators; 0.06% of 65,000 active; AID 925; also: potency is read from the fitted curve at half-maximal effect; 0% is about no effect
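HeLa cells stably expressing EGFP interrupted by mutant beta-globin intron 2 (IVS2-654), 500/well in 2% FCS. Treated with compound for 2 days at 37C. Splicing correction scored as total well GFP intensity (488 nm excitation, 500-520 nm emission); 500 nM antisense PNA served as control.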
IkB signaling: IkB pathway inhibition in ABC-DLBCL cells; Potency, µM (titrated, usually from 57.1 µM), for inactives: at the highest dose IkBa stabilization activation; ABC-DLBCL IkBa-CBG/CBR dual luciferase ratio, 4 h; response scale: scaled: untreated 0%, proteasome inhibitor 100%; AID 445; 0.04% of 110,000 active; active = well fitted curve in the direction sought with a large enough effect in the signal ratio, not every such curve was filed as active; inconclusive = small, poorly fitted or top-dose-only effect, or a change in a side signal; the % refers to the signal ratio;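 also: potency is read from the fitted curve at half-maximal effect; the direction sought is a rising ratio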
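In this assay, an IκBα–CBG68 fusion accumulates when IKK-driven degradation is blocked; native CBR normalizes for cell number. OCI-Ly3 cells were treated 4 h with compound and doxycycline, then green and red light read after Chroma-Glo addition.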
USP2a inh: USP2a (human) protease inhibition; AID 927; USP2a enzymatic assay, qHTS inhibition; O75604; 0.1% of 60,000 active; Potency, µM (doses to about 38.3 µM), inactives show at the top dose activity change, negative = inhibition, hits mostly inhibitors; also: potency is read from the fitted curve at half-maximal effect; nearly all actives have a fitted effect of over 60% in size
Target sequence (O75604 whole entry, looked up): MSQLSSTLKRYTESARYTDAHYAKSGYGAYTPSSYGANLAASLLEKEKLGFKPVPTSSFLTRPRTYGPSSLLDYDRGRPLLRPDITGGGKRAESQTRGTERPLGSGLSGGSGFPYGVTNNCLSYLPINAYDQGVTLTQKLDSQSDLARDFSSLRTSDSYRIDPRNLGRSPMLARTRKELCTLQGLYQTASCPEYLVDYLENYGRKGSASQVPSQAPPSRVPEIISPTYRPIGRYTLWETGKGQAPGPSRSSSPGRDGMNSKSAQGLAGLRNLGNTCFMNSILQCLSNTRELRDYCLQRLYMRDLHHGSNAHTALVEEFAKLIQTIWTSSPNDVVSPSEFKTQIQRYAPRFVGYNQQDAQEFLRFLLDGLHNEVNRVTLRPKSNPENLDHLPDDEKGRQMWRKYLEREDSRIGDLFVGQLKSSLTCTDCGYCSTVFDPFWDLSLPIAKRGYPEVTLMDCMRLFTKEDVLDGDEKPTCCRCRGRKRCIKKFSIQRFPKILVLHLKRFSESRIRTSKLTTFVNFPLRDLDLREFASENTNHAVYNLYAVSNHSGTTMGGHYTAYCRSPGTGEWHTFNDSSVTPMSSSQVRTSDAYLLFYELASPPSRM
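Coupled readout: USP2-cleaved Ub-PLA2 (20nM final) turns over NBD C6-HPC (20uM final), Ex 460nm/Em 535nm after 2.5 h, time-zero read flagging artifacts. Enzyme (20nM final, pH 8.0 Tris) given 30 min RT with compound first; NEM defines full inhibition.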
Numbers without * were called inactive; ? = inconclusive; / = no result shown; ! = a repeat was not active; [ ] = another dose, or the depositor's remark. An excerpt weighted towards active compounds, which were near 0.16% of everything screened. Unless noted, calls follow the shape of the dose curve; as a rule, active = well fitted curve in the direction sought with a large enough effect; inconclusive = small, poorly fitted or top-dose-only effect, or another doubt; inactive = no such curve, though single readings can be large; an effect the other way counts as inactive or inconclusive.

SMILES | Epigenetic mod | UbGFP stabilizer | HBB splicing | IkB signaling | USP2a inh
Oc1c([C@H](Nc2ccccn2)c2ccccc2)ccc2cccnc12 | 6%[9.22 µM] | -4%[9.17 µM] | 2%[9.22 µM] | 5%[11.4 µM] | /
COC(=O)[C@@H](NC(=O)c1cc(-c2ccccc2)nc2ccccc12)c1ccccc1 | 0% | -5% | 0% | -4% | /
O=C(CSc1cccc2cccnc12)N1CCCC1 | 0.63µM* | 1% | -2% | 4µM* | 8%
COc1cc(/C=C\C(=O)CC(=O)/C=C\c2ccc(O)c(OC)c2)ccc1O | -5%[9.22 µM] | 11% | / | 15%[11.4 µM] | /
Cc1nc(N)[nH]c(=O)c1CCC(=O)OCC(C)C | -1% | 2% | -1% | 0% | -5%
Cc1ccc(NC(=O)CSCC(N)=O)cc1C | 16µM* | -3% | 9% | 20% | 39%
Oc1c(C(Nc2ccccn2)c2ccccn2)ccc2cccnc12 (centres undefined) | 5µM* | 0% | -1% | ? | 45%
C[C@]12C=CC(=O)C=C1CC[C@@H]1[C@H]3C[C@@H](O)[C@](O)(C(=O)CO)[C@]3(C)C[C@H](O)[C@]12F | -2% | -3% | 1% | ? | /
COc1cccc(Nc2ncc3nc(-c4ccc(Cl)cc4)c(=O)n(CCC#N)c3n2)c1 | 1%[9.22 µM] | ? | 10µM* | -1%[11.4 µM] | 177%
COc1ccc2[nH]c(=O)c(CN(C3CCCCC3)C(c3nnnn3Cc3ccco3)C(C)C)cc2c1 (centres undefined) | 18% | 11% | / | 7.9µM* | 20%
Cc1cc(C)c2ccc(N)nc2c1O | 1% | -4% | -3% | 5µM* | 4%
O=C1C=C(N2CCN(c3ccccn3)CC2)C(=O)c2c(O)ccc(O)c21 | 3%[9.22 µM] | 2%[9.17 µM] | 2%[9.22 µM] | 5µM* | /
Cc1ccc(NC(=O)CSc2nc(-c3ccc(F)cc3)cc(C(F)(F)F)c2C#N)cc1 | / | / | / | 2% | /
COc1cccc(Nc2ncc3nc(-c4cccs4)c(=O)n(Cc4cccs4)c3n2)c1 | 0%[9.22 µM] | 2% | 13µM* | 1%[11.4 µM] | 182%
COc1ccc(-c2nc3cnc(Nc4cccc(OC)c4)nc3n(CCC#N)c2=O)cc1 | 5%[9.22 µM] | ? | ? | -1%[11.4 µM] | 113%
COc1ccc(-c2c(O)c3c(OC)c4c(cc3oc2=O)OC(C)(C)CC4)cc1 | / | / | / | / | -12%
N.N.N.N.N.N.N.N.N.N.N.N.N.N.O.O.[Ru].[Ru].[Ru] | -2% | -1% | -1% | -3% | ?
O=C(O)Cn1c(=O)oc2cc(S(=O)(=O)NC3CCCCC3)ccc21 | / | -4% | 0% | 3% | /
CCNc1ncc2nc(-c3cccs3)c(=O)n(-c3ccccc3)c2n1 | 8%[9.22 µM] | ? | 13µM* | -2%[11.4 µM] | 137%
CCNC(=O)[C@@H]1O[C@@H](n2cnc3c(NCc4ccccc4)ncnc32)[C@@H](O)[C@H]1O | -1% | 4% | 1% | ? | /
O=C(OC1Cc2c(O)cc(O)cc2OC1c1cc(O)c(O)c(O)c1-c1c(C2Oc3cc(O)cc(O)c3CC2O)cc(O)c(O)c1O)c1cc(O)c(O)c(O)c1 (centres undefined) | / | / | / | / | 10µM*
COc1cc(/C=C/C(=O)/C=C(O)/C=C/c2ccc(O)c(OC)c2)ccc1O | / | / | / | / | 10µM*
CC(C)c1ccc2c(c1)CC[C@@H]1[C@@](C)(CN)CCC[C@@]21C | 12%[9.22 µM] | -1% | / | ? | /
CCOC(=O)OCC1OC(c2ccccc2)C=CC1Oc1ccc2oc(=O)cc(C)c2c1 (centres undefined) | / | / | 3%[9.22 µM] | / | /
Oc1cc(O)c2c(c1)O[C@@H](c1ccc(O)c(O)c1)[C@H](O[C@@]1(c3cc(O)c(O)c(O)c3)Oc3cc(O)cc(O)c3[C@H](O)[C@@H]1O)C2 | 0%[9.22 µM] | -2%[9.17 µM] | 3%[9.22 µM] | 2%[11.4 µM] | /
SMILES | Epigenetic mod | UbGFP stabilizer | HBB splicing | IkB signaling | USP2a inh
COc1cccc(O)c1O | / | / | / | / | 0%
Nc1ccn([C@@H]2O[C@@H](CO)[C@@H](O)[C@H]2O)c(=O)n1 | -1% | 10% | 1% | -3% | 1%
Cc1coc(NC(=O)CSc2nc(-c3ccncc3)cc(C(F)(F)F)c2C#N)n1 | 10µM* | -2% | / | -1% | 6%
CN(C)C(=O)CSc1cccc2cccnc12 | ? | -3% | -1% | ? | 4%
CC(=O)OC(C)(C)N=Nc1ccc(Br)cc1 | -2%[9.22 µM] | 6%[9.17 µM] | 3%[9.22 µM] | 0%[11.4 µM] | /
CC[C@]1(O)C[C@H]2CN(CCc3c([nH]c4ccccc34)[C@](C(=O)OC)(c3cc4c(cc3OC)N(C)[C@@H]3[C@](O)(C(=O)OC)[C@H](OC(C)=O)[C@]5(CC)C=CCN6CC[C@]43[C@@H]65)C2)C1 | -2% | -2% | -1% | 0.79µM* | 23%
Cc1c(=O)n(OCc2ccccc2F)c2ccccc2[n+]1[O-] | 13µM* | 2% | 20µM* | -3% | 4%
CCN1C(=O)c2cccc3c(NC(=O)c4ccc5c(c4)OCCO5)ccc1c23 | 13µM* | 15% | 0% | -1% | 10%
COc1cccc(Nc2ncc3nc(-c4cccs4)c(=O)n(-c4ccccc4)c3n2)c1 | 4µM* | ? | 10µM* | -1%[11.4 µM] | 77%
COc1ccc(-c2c(O)c3c(OC)c4c(cc3oc2=O)OC(C)(C)C=C4)cc1 | / | / | / | / | 10µM*
Nc1nc2n[nH]nc2c(=O)[nH]1 | 7%[20.6 µM] | 20%[20.5 µM] | 0.79µM* | ? | -15%[17.1 µM]
Cc1cc(C)c2ccc(C)[n+]([O-])c2c1O | 0% | 9% | 3% | -1% | -7%
COc1ccc2[nH]c(=O)c(CN(Cc3nnnn3Cc3ccco3)C3CCCCC3)cc2c1 | 1% | -3% | / | 1% | 226%
FC(F)(F)c1ccccc1-c1nc(N2CCOCC2)c2ccccc2n1 | 5%[9.22 µM] | 3% | 0% | 4%[11.4 µM] | 10µM*
Cc1ccc(C(=O)[C@@H]2[C@@H]3[C@@H](C(=O)[C@@H]4OC[C@H]3O4)[C@@H]3C=Cc4ccccc4N23)cc1 | -2%[9.22 µM] | 0% | / | 3%[11.4 µM] | /
COc1ccc(NC(=O)CN2CCN(c3ccc(Cl)cc3)CC2)c(OC)c1 | 1% | -4% | -1% | 0% | 13µM*
CCN(CC)C(=S)SSC(=S)N(CC)CC | 1µM*! | 7%[20.5 µM] | 0%[20.6 µM] | ? | 1%
O=C(O)c1cccc(SSc2cccc(C(=O)O)c2)c1 | 4%[9.22 µM] | 3%[9.17 µM] | 3%[9.22 µM] | 2%[11.4 µM] | /
CC(=O)c1ccc(C2C=CC(O)C(CO)O2)cc1 (centres undefined) | / | / | 3%[9.22 µM] | / | /
COC(=O)C1C(O)CC[C@@H]2CN3CCc4c([nH]c5ccccc45)C3C[C@@H]12 (some centres undefined) | / | / | / | / | -5%
Nc1ccc(N=Nc2ccccc2)c(N)c1 | / | / | 0% | 0% | /
Nc1ccc2c3c(cccc13)CC2 | 13µM* | / | / | / | /
Cn1c(=O)c2c(nc(/C=C\c3cccc(Cl)c3)n2C)n(C)c1=O | -1% | 0% | 3% | -5% | 10%
O[C@@H]1CC[C@H]2Cc3ccccc3N=C21 | -5%[9.22 µM] | 6% | / | -1%[11.4 µM] | /
COc1cc(/C=C/C(=O)O)ccc1O | / | / | / | / | -14%
